Screens: PubChem, several laboratories
Rows were chosen to be rich in hits. Some 1.2% of all compounds tested hit in one or more screens of this group.
GLD-1 RNA inh: GLD-1/TGE RNA complex disruptors, primary screen, biochemical, fluorescence polarization; Female germline-specific tumor suppressor gld-1 (Caenorhabditis elegans), Q17339; purified GLD-1 + fluorescein TGE RNA; inhibition, % at 5.96 µM; 0.44% of 320,000 active; AID 2280, 2010;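 active means percent inhibition above a per-plate cutoff, the plate mean of test compounds plus 3 SD, cut at about 30% in these data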;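 further: 0% = DMSO wells with GLD-1 and probe and 100% = wells lacking GLD-1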
Target sequence (Q17339 whole entry, looked up): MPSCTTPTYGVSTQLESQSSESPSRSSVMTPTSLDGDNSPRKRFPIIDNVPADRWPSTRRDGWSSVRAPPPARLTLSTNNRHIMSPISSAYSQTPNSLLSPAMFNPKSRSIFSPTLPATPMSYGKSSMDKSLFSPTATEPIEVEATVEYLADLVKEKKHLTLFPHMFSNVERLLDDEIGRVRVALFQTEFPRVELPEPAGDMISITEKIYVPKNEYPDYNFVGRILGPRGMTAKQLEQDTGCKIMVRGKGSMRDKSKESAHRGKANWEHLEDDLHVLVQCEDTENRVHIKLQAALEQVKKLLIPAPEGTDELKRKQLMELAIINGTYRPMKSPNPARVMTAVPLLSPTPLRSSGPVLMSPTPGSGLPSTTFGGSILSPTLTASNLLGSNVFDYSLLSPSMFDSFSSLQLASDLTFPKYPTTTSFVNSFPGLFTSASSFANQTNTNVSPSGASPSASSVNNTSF
E coli Lon inh: inhibitors of E. coli Lon protease, primary screen, biochemical, fluorescence polarization; P0A9M0; purified E. coli Lon protease; inhibition, % at 7.94 µM; 0.42% of 360,000 active; in the data active means inhibition above about 13%, passing the limit was not always enough;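 further: 0% = enzyme with probe and DMSO and 100% = no enzyme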
MEX-5 binding: MEX-5 zinc finger RNA-binding disruptors – biochemical, C. elegans, fluorescence polarization, MLPCN library, primary screen. MEX-5/FITC-TCR2 RNA binding; hits give low values. activity score (negative = inhibition of binding), % at 10 µM. 0.38% of 300,000 active. AID 1832, 2009;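 active means inhibition past about -25% in most replicates, and total fluorescence under double the plate's negative control median, limit read from the data; inconclusive means replicates evenly split on the limit, or fluorescence at least double controls; inactive means too little inhibition in most replicates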;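 further: 0% = DMSO and -100% = 5 µM competing unlabeled TCR2 RNA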
LANA DNA inh: inhibitors of KSHV C-LANA binding to DNA, primary screen, biochemical, fluorescence polarization, FAM-LBS DNA, MBP-C-LANA, single point; inhibition, % at 9 µM; 0.078% of 340,000 active; AID 504423, 2011;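 active means highest replicate inhibition at or above 60% at 9 µM, even if other replicates fall short; inactive means all replicates below 60% inhibition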;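 further: 0% = neutral control wells and 100% = 4 µM acridine orange control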
Keap1 Nrf2 FP: Keap1-Nrf2 protein-protein interaction inhibitors, primary screen, biochemical, fluorescence polarization, single point; Keap1 Kelch-Nrf2 peptide fluorescence polarization, 1536-well; inhibition, % at 9.4 µM; 0.15% of 340,000 active; Kelch-like ECH-associated protein 1 (Homo sapiens), Q14145; in the data active means inhibition above about 12%; inconclusive means no clear call, values can overlap the other calls; inactive means below about 7.3%;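 further: human Keap1 Kelch domain with fluorescein labeled Nrf2 9mer peptide probe; 0% = neutral control wells and 100% = peptide positive control; higher means more block of Keap1 binding to Nrf2 peptide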
BCLXL inh: inhibitors of human Bcl-xL, primary screen, biochemical, fluorescence polarization, HTS. AID 2129, 2009. inhibition, % at 10.9 µM. GST-Bcl-xL / FITC-Bim BH3 peptide fluorescence polarization. 0.7% of 320,000 active. Bcl-2-like protein 1 (Homo sapiens), Q07817;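 active means inhibition above the mean of all tested compounds plus 3 SD, cutoff set per campaign, cut at about 30% in these data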;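 further: 0% = DMSO wells and 100% = unlabeled Bim-BH3 peptide competitor; inhibitors lower millipolarization by displacing the labeled peptide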
Target sequence (Q07817 whole entry, looked up): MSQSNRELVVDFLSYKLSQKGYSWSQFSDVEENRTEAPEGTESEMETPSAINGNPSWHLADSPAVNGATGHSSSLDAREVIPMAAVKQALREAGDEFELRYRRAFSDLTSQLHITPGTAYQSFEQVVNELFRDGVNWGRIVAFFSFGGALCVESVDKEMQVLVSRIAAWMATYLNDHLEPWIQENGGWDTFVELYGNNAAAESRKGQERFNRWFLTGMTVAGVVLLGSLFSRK
An asterisk follows results filed as active.

CCc1nc2ccc(C(=O)N(C)Cc3ccco3)cn2c1N(CC)C(=O)NCCc1ccccc1 was read as E coli Lon inh 1.1.
`CC(=O)c1ccc(NC(=O)CSc2ccsc2[N+](=O)[O-])cc1` gave E coli Lon inh -12.3, MEX-5 binding -4.4, LANA DNA inh -0.3 and Keap1 Nrf2 FP -0.5.
`COc1ccc(N)c2c1C(=O)c1ccccc1C2=O` gave GLD-1 RNA inh 14.3, E coli Lon inh 4.0, MEX-5 binding -1.0, LANA DNA inh -3.3, Keap1 Nrf2 FP 2.3 and BCLXL inh 15.7.
For CCC(C)(C)NC(=O)C(c1cccn1C)N(C(=O)Cn1nnc2ccccc21)c1ccc(OC)cc1 (stereo not given) the results were GLD-1 RNA inh 7.8, E coli Lon inh 0.4, MEX-5 binding -29.1*, LANA DNA inh -0.6, Keap1 Nrf2 FP -2.5 and BCLXL inh 8.8.
Cc1ccc2nc3c(cc(C(=O)NCc4ccco4)c(=N)n3C3CCCC3)c(=O)n2c1 was read as GLD-1 RNA inh 37.5*, E coli Lon inh -2.0, MEX-5 binding -11.9, LANA DNA inh 0.5, Keap1 Nrf2 FP -0.9 and BCLXL inh 69.0*.
Screening CCOC(=O)/C=c1\s/c(=C\c2ccc3cc(OC)ccc3c2)c(=O)n1CC(=O)NCC1CCCO1 (stereo not given) returned GLD-1 RNA inh 2.2, E coli Lon inh -39.8, MEX-5 binding -47.1*, LANA DNA inh -1.0, Keap1 Nrf2 FP -4.0 and BCLXL inh 1.1.
`Cc1ccc(C)c(N2C(=N)S/C(=C\c3ccc(-c4ccccc4C(=O)O)o3)C2=O)c1` gave GLD-1 RNA inh -29.9, E coli Lon inh -27.7, MEX-5 binding -18.0, LANA DNA inh 0.0, Keap1 Nrf2 FP -6.4 and BCLXL inh 6.6.
For O=[N+]([O-])c1ccccc1S(=O)(=O)Nc1ccn(Cc2c(F)cccc2Cl)n1 the results were GLD-1 RNA inh 0.1, E coli Lon inh -2.3, MEX-5 binding 1.7, LANA DNA inh 0.6, Keap1 Nrf2 FP -0.6 and BCLXL inh -0.4.
`Cc1cc(=O)[nH]c(-n2[nH]c3c(c2=O)CCCC3)n1` gave GLD-1 RNA inh 52.6*, E coli Lon inh -19.4, MEX-5 binding 0.6, LANA DNA inh 5.2, Keap1 Nrf2 FP 0.2 and BCLXL inh 66.7*.
CC1=C(C(=O)N2CCCCCC2)CC(CC(=O)NC2CC2)C(=O)N1Cc1ccccc1 (stereo not given) was read as E coli Lon inh -0.2.
`N#Cc1cc(-c2ccccc2)nn1-c1ccccc1` gave GLD-1 RNA inh -2.1, E coli Lon inh -1.0, MEX-5 binding -9.4, LANA DNA inh 1.9, Keap1 Nrf2 FP -3.1 and BCLXL inh 45.1*.
`COc1ccc(C2C(C(C)=O)=C(C)N=c3s/c(=C\c4cc(C)n(C)c4C)c(=O)n32)c(OC)c1` (stereo not given) gave GLD-1 RNA inh -111.4, E coli Lon inh inactive, MEX-5 binding -38.5*, LANA DNA inh 2.0, Keap1 Nrf2 FP -17.2 and BCLXL inh -41.7.
For CN(C)c1ccc(N=Cc2nc(-c3ccccc3)oc2O)cc1 the results were GLD-1 RNA inh -21.9, E coli Lon inh -16.4, MEX-5 binding -64.1*, LANA DNA inh 6.4, Keap1 Nrf2 FP -3.2 and BCLXL inh -64.7.
Screening CN(c1ccccc1)S(=O)(=O)c1nnc(NC(=O)c2ccco2)s1 returned GLD-1 RNA inh 1.8, E coli Lon inh -15.2, MEX-5 binding -1.9, LANA DNA inh -1.4, Keap1 Nrf2 FP -2.9 and BCLXL inh 4.0.
`COC(=O)CCC(=O)OC1(C)C(=O)C=C2C=C(C3CC3)OC=C2C1=O` (stereo not given) gave GLD-1 RNA inh 66.8*, MEX-5 binding -41.7* and BCLXL inh 54.1*.
Screening COc1cc(C(=O)NS(=O)(=O)c2ccccc2C)ccc1Cc1cn(C)c2ccc(NC(=O)OC3CCCC3)cc12 returned GLD-1 RNA inh 4.0, MEX-5 binding -8.3 and BCLXL inh 37.3*.
Screening Cc1nc2c(c(=O)n1CCC1=CCCCC1)c1nc3ccccc3nc1n2/N=C/c1ccco1 returned GLD-1 RNA inh 9.7, E coli Lon inh -0.9, MEX-5 binding -4.1, LANA DNA inh 1.3, Keap1 Nrf2 FP -1.9 and BCLXL inh 39.2*.
Screening O=C(COC(=O)Cc1ccc(Cl)c(Cl)c1)NCCc1ccccc1 returned E coli Lon inh -3.5.
Screening N=c1c(C(=O)NCc2ccco2)cc2c(=O)n3ccccc3nc2n1CCc1ccccc1 returned GLD-1 RNA inh 11.8, E coli Lon inh -6.0, MEX-5 binding -4.7, LANA DNA inh 1.0, Keap1 Nrf2 FP -3.5 and BCLXL inh 31.6*.
For Cc1cccn2c(=O)c3cc(C(=O)NCc4ccco4)c(=N)n(C4CCCCC4)c3nc12 the results were GLD-1 RNA inh 10.9, E coli Lon inh -3.2, MEX-5 binding -1.2, LANA DNA inh -0.6, Keap1 Nrf2 FP -1.6 and BCLXL inh 19.9.
Screening COc1ccc(-n2c(C)cc(/C=C3\SC(=S)N(Cc4ccco4)C3=O)c2C)cc1 returned GLD-1 RNA inh 29.9, E coli Lon inh -206.5, MEX-5 binding -27.9*, LANA DNA inh 2.7, Keap1 Nrf2 FP -4.8 and BCLXL inh -2.2.
CCC1CCCCN1CCCNC(=O)Cn1ncn2nc(-c3ccc(OC)cc3)cc2c1=O (stereo not given) was read as GLD-1 RNA inh -2.0, E coli Lon inh 7.9, MEX-5 binding -1.5, LANA DNA inh 0.8, Keap1 Nrf2 FP -9.2 and BCLXL inh -2.4.
Screening Cc1nc(CCNC(=O)CC2C(=O)NCCN2CC(C)C)nc2c1CCC2 (stereo not given) returned GLD-1 RNA inh 14.9, E coli Lon inh 5.6, MEX-5 binding -6.7, LANA DNA inh 0.8, Keap1 Nrf2 FP -0.9 and BCLXL inh 19.0.
For COc1cc(SC)ccc1C(=O)Nc1cccc(S(=O)(=O)NC2=NCCCCC2)c1 the results were GLD-1 RNA inh 165.0*, E coli Lon inh 8.1, MEX-5 binding 0.3, LANA DNA inh 2.2, Keap1 Nrf2 FP 0.0 and BCLXL inh 4.7.
`COc1ccc2nc(SCC(C)=O)c(C#N)cc2c1` gave GLD-1 RNA inh -7.7, E coli Lon inh -7.2, MEX-5 binding inconclusive, LANA DNA inh -3.8, Keap1 Nrf2 FP -18.7 and BCLXL inh 32.4*.
CC(C)c1cc(C(=O)N2CCCC(C(=O)c3ccc4ccccc4c3)C2)on1 (stereo not given) was read as GLD-1 RNA inh 4.6, E coli Lon inh 0.6, MEX-5 binding 0.1, LANA DNA inh -0.4, Keap1 Nrf2 FP -2.6 and BCLXL inh 4.3.
`Cc1ccccc1S(=O)(=O)NNC(=O)C(=O)NNc1ccccn1` gave GLD-1 RNA inh 8.2, E coli Lon inh -3.0, MEX-5 binding -25.6*, LANA DNA inh 1.2, Keap1 Nrf2 FP -5.0 and BCLXL inh 2.8.
